DAX1 inh-1 = DAX1 (NR0B1) inhibitors, primary screen, cell-based, HEK293, Gal4-DAX1, luciferase luminescence; Nuclear receptor subfamily 0 group B member 1 (Homo sapiens), P51843; HEK293 Gal4-DAX1 luciferase reporter; inhibition, % at 6.75 µM; 340,000 tested, 0.99% active; AID 504766, 2011;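 active means inhibition above the mean over all tested compounds plus 3 SD, cut at about 4.2% in these data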;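 further: inhibition shows as a rise in luminescence from relieved DAX1 repression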
Target sequence (P51843 207-470 limits assumed): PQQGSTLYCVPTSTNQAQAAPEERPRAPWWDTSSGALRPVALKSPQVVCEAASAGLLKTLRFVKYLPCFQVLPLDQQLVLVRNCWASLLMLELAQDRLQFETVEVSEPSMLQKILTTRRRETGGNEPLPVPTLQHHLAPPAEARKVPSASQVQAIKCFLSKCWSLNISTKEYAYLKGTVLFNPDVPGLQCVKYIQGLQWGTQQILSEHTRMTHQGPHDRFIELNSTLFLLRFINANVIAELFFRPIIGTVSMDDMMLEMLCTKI
ssDAF-12 act = S. stercoralis DAF-12 nuclear receptor activators, primary screen, cell-based, luminescence, HEK293, GRIP1 co-expression, lit1-tk-luc; HEK293 ssDAF-12/GRIP1 lit1-tk-luc reporter; % of 3 µM dafachronic acid response; activation, % at 6.8 µM; 370,000 tested, 1% active;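 active means activation above the mean over all tested compounds plus 3 SD, cut at about 0.9% in these data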
hcDAF12 agonist = H. contortus DAF-12 nuclear receptor activators, primary screen, cell-based, luminescence, HEK293, lit1-tk-luc reporter | 370,000 tested, 1.4% active | activation, % at 6.8 µM | HEK293 hcDAF-12 lit1-tk-luc reporter; 0% DMSO, 100% Δ7-dafachronic acid;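 active means activation above the mean of all tested compounds plus 3 SD, cut at about 5.5% in these data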
hgDAF-12 ag = H. glycines DAF-12 receptor agonists, primary screen, cell-based, luminescence, HEK293, GAL4 fusion, UAS-luciferase; Nuclear hormone receptor DAF-12 (Heterodera glycines), GAL4 fusion; HEK293 GAL4-hgDAF12 UAS-luciferase reporter, agonist luminescence; normalized to butyrate control; activation, % at 6.8 µM; 370,000 tested, 1.8% active; AID 687014, 2013;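 active means activation above a cutoff set at the mean of all screened compounds plus 3 SD, cut at about 10% in these data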
DAX1 inh-2 = DAX1 (NR0B1) inhibitors on StAR promoter, primary screen, cell-based, luminescence, SF-1 (NR5A1), full-length DAX-1 | 370,000 tested, 1.1% active | inhibition, % at 6.8 µM | HEK293T StAR-luciferase reporter, SF-1/DAX-1 repression relief;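 active means inhibition above the mean over all tested compounds plus 3 SD, cut at about 3.6% in these data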;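 further: higher inhibition means more luminescence from relief of DAX-1 repression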
Each line names hits and unclear results; the compound was inactive in the other large screens. This is a sample that favours compounds with a hit; in the whole collection about 4.1% have one here.

Cc1ccccc1Nc1nnc(SCC(=O)Nc2ccccc2[N+](=O)[O-])s1	none
O=C(CCl)Oc1ccc2occ(C(=O)c3cccs3)c2c1	none
Cc1cn(CCC(=O)Nc2ccc(N3CCOCC3)cc2)c2ccccc12	none
O=C(N/N=C/c1ccc(O)cc1)c1cc(C23CC4CC(CC(C4)C2)C3)[nH]n1	ssDAF-12 act 1.0
COP(=O)(O)C(Cc1ccccc1)NC(=O)OCc1ccccc1 (stereo unspecified)	none (no result: DAX1 inh-1)
O=C(CC1CCCC1)Nc1ccc2c(c1)CCC2	hgDAF-12 ag 12
CC(=O)Nc1ccc(C=NNc2nnc(NN=Cc3ccc(NC(C)=O)cc3)c3ccccc23)cc1	none
COc1ccc(C2C(C(=O)Nc3cc(Cl)ccc3F)CCC(=O)N2c2ccc(OC)cc2)cc1 (stereo unspecified)	none (no result: DAX1 inh-1)
Nc1ccc(S(N)(=O)=O)cc1N	DAX1 inh-1 7.3, hgDAF-12 ag 12.6
CCCNC(=O)Cn1cc(S(=O)(=O)N2CCCC2)c(S(=O)(=O)N2CCCC2)c1	DAX1 inh-2 3.9
CC(C)(C)NC(=O)C(Cc1ccccc1)NS(=O)(=O)c1ccc2c(c1)CCC(=O)N2 (stereo unspecified)	none
COc1ccc(C(CNC(=O)c2cccc(NS(=O)(=O)c3ccccc3)c2)N(C)C)cc1 (stereo unspecified)	none
COC(=O)[C@]12C[C@H](CC(=O)N3CCC(c4ccccc4)CC3)C(=O)N(Cc3ccc(Cl)cc3Cl)C1=C[C@H](C(C)(C)C)O[C@@H]2C	ssDAF-12 act 1.1 (no result: DAX1 inh-1)
COc1ccccc1-c1nnc(SCC(=O)N2CCCCC2)o1	none
CCNS(=O)(=O)c1ccc(-c2ccc(-n3cnnn3)cc2)cc1	DAX1 inh-1 6.3
O=C(COC(=O)c1ccc(S(=O)(=O)N2CCCCC2)cc1)NCc1ccc(F)cc1	none
CCCCc1ccc(NC(=O)C2CCCO2)cc1 (stereo unspecified)	hgDAF-12 ag 11.1
O=C(COC(=O)[C@H](Cc1c[nH]c2ccccc12)NC(=O)c1ccc(Cl)cc1)Nc1ccc2c(c1)OCO2	hgDAF-12 ag 11
C=C1c2ccccc2O[C@H](C(=O)OCC)[C@@H]1C1CCCCC1	DAX1 inh-2 4.1
CC(=NNC(=O)c1cc(C)oc1C)c1ccc(Br)s1	none
CCOC(=O)c1cccc(NC(=O)CN(C)S(=O)(=O)c2ccc(C)c(C)c2)c1	none (no result: DAX1 inh-1)
NNc1nc(-c2ccccc2)cs1	hcDAF12 agonist 6.0
Cc1cccc(NC(=O)Cn2nnc(-c3ccccc3F)n2)c1C	none (no result: DAX1 inh-1)
Cc1ccccc1N(CC(=O)N/N=C/c1ccc(F)cc1)C(=O)c1ccccc1	ssDAF-12 act 0.9
Nc1[nH]c(C(=O)c2ccc(Br)cc2)c(-c2ccncc2)c1C(=O)c1ccccc1	none (no result: DAX1 inh-1)
Cc1cccc(-c2cccc3c4c([nH]c23)[C@@H]2C[C@H](N(C)C(=O)OCc3ccccc3)[C@H]([C@H](C)O)CN2CC4)c1	none (no result: DAX1 inh-1)
CC(=O)Nc1cc(-c2ccccc2)cn2c(-c3ccc(F)c(Cl)c3)cnc12	none (no result: DAX1 inh-1)
Cc1ccc(-n2c(SCC(=O)Nc3ccc(Oc4ccccc4)cc3)nnc2-c2ccco2)cc1	none (no result: DAX1 inh-1)
CCN(CCn1cccn1)C(=O)CCc1nnc(-c2ccccc2)o1	none
CN(c1ccccc1)S(=O)(=O)c1cccc(NC(=O)CCN2C(=O)C3CCCCC3C2=O)c1 (stereo unspecified)	ssDAF-12 act 1.8
COc1ccccc1C(=O)Nc1cc(-c2ccc(C)cc2)no1	ssDAF-12 act 1.0, hgDAF-12 ag 12
O=C(CN1CCCCC1CO)c1ccc(OC(F)F)cc1 (stereo unspecified)	DAX1 inh-1 4.5
Cc1occc1C(=O)n1nnc2ccccc21	hcDAF12 agonist 5.8 (no result: DAX1 inh-1)
C=CCNC(=O)c1cc2sccc2n1C	none
Clc1ccccc1-c1nc(N/N=C/c2cccnc2)c2ccccc2n1	none
CCC(=O)c1ccc(OCC(O)CNC2CCCC2)cc1 (stereo unspecified)	none
O=C(CSc1nc(-c2ccccc2)ns1)N1CCOCC1	none
COC(=O)N(C)C[C@@H]1OCc2ccccc2-c2c(n(C)c3ccccc23)C(=O)N([C@H](C)CO)C[C@@H]1C	DAX1 inh-2 3.8
CCN(C(=O)COC(=O)Cc1c[nH]c2ccccc12)C1CCS(=O)(=O)C1 (stereo unspecified)	ssDAF-12 act 1.2, hcDAF12 agonist 6.1
NC(Cc1ccc(Cl)cc1)c1csc(Nc2ccc(S(N)(=O)=O)cc2)n1 (stereo unspecified)	DAX1 inh-2 4.3 (no result: DAX1 inh-1)
COc1ccc(/C=C2/SC(=S)N(Cc3ccccc3)C2=O)cc1O	none
COc1cccc(NC(=O)Nc2nc(SC)ns2)c1	DAX1 inh-1 7.2, hgDAF-12 ag 12.4
COC(=O)c1cc(-c2cccc(OC(F)(F)F)c2)c(=O)n2c1CCC2	none (no result: DAX1 inh-1)
COc1ccc(C(=O)NCCN2C(=O)C3C4C=CC(C4)C3C2=O)cc1OC (stereo unspecified)	none (no result: DAX1 inh-1)
CC(C)CCNC(=O)C1CCN(c2cncnc2)CC1	none (no result: DAX1 inh-1)
Cc1nc(CSc2nnc(C)s2)cs1	DAX1 inh-1 4.7
COC(=O)[C@]12C[C@H](CC(=O)NCc3cccc(C(F)(F)F)c3)C(=O)N(Cc3ccc(Cl)cc3Cl)C1=C[C@H](COCc1ccccc1)O[C@@H]2C	none (no result: DAX1 inh-1)
COc1ccc(CN2C[C@]3(C=C(C)Cn4c(=O)n(-c5ccccc5)c(=O)n43)N(C(=O)OCc3ccccc3)C2=NC(=O)c2ccccc2)c(OC)c1	none (no result: DAX1 inh-1)
Cc1csc(NC(=O)c2nc3nccc(C)n3n2)n1	none
O=C(Nc1ccc2c(c1)OCCO2)c1cnn(-c2ccccc2)n1	DAX1 inh-2 4.2
CN1CCc2c(sc(/N=C/c3cc(Cl)ccc3O)c2C#N)C1	DAX1 inh-1 6.8
O=C1CN(c2ccccc2)C(=S)N1C(=O)c1ccccc1	DAX1 inh-1 5.8, hcDAF12 agonist 5.7, hgDAF-12 ag 11
CC(=O)c1c(C(=O)O)c2ccccc2[nH]c1=O	DAX1 inh-1 4.8
COc1ccc(N=Nc2ccc(N)nc2N)cc1	DAX1 inh-1 4.6, hgDAF-12 ag 10.7
O=C(O)CCCCn1c(SCc2cc(=O)n3cc(Cl)ccc3n2)nc2ccsc2c1=O	none
COc1ccc(CN(C)C(=O)Cc2c[nH]c3ccccc23)cc1	hcDAF12 agonist 6.1
O=C(/C=C\c1ccco1)c1ccc(NC(=O)c2ccco2)cc1	hgDAF-12 ag 11
CC(C)C(=O)Nc1ccc(NC(=O)c2cccnc2)cn1	none
COc1ccc(CN2C(=O)C(CC(=O)NC3CCCC3)CC(C(=O)N3CCOCC3)=C2C)cc1 (stereo unspecified)	none (no result: DAX1 inh-1)
COc1ccc(C(=O)c2ccccc2)c(O)c1	none
COC(=O)[C@]12C[C@H](CC(=O)N3CCOCC3)C(=O)N(Cc3ccco3)C1=C[C@H](C(C)C)O[C@@H]2C1CC1	none (no result: DAX1 inh-1)
O=S(=O)(c1ccc(Cl)nc1)N1CCN(Cc2ccc3c(c2)OCO3)CC1	hgDAF-12 ag 11.1
Cc1cc(N2Cc3ccccc3C2)ccc1C=O	hgDAF-12 ag 13
O=C1CCC[C@H]2C[C@H](NCc3cccc(F)c3)CC[C@]23CCCN13	none (no result: DAX1 inh-1, DAX1 inh-2)
CCOC(=O)N(Cc1ccccc1)Cc1ccc(C(=O)N[C@@H](Cc2ccccc2)C(=O)O)cc1	DAX1 inh-1 6.5
CCC(CC)C(=O)Nc1cccc(/C(C)=N\NC(=O)c2ccc(C)s2)c1	none

Screening results: PubChem BioAssay, The Scripps Research Institute Molecular Screening Center
